# Test system: PPARg:RXRa (NR concentration 180 nM, RXRa partner concentration 90 nM)
# Assay: PBM binding z-score (relative to random genomic background probes); higher = stronger binding; sequences stand for … in GC…GCGATTGACAGCGTAGAATGAAGG
# Outline: (§1)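 For binding z-scores, the reference was random background probes on custom Agilent 4×180K protein-binding microarrays. These arrays were incubated 1 h with ligand-free nuclear receptor dimers in PBS pH 7.4, 2% milk, 0.02% Triton X-100, 1 mM DTT, 0.2 mg/mL BSA and 0.4 mg/ml salmon testes DNA. Fluorescence was scanned after antibody detection of each partner (one per run) and regression-normalized.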
row,Sequence,PBM binding z-score
1,CATACAGGGTCAGCAAGGCCAGAGTAGGGACGGC,3.47
2,CCTACTGGGCCAAAAAAGTCATTGATGCCGATAA,0.271
3,CCAGACAGGTGGAAGGTAACTCAGTCTGGTACGC,0.719
4,GCTAGTTGGTCAGTAAAGGGTCACACACCGGTCG,1.72
5,TCTTGTAGCTCAAGCAGGTTAAGAAAGCCTGAGT,-0.708
6,ACTAGCAGGCCAAGGGTCACTAAAGATTAGTCCG,8.06
7,CCGACTGGGGCCAGGTTACCATAACGCACAGCCA,0.629
8,ATATGTAGGTTATCGGGTCATTCAATTTGCGCAT,7.6
9,CCTTTCGGGTCACTCCAGGTTATAGCATCGGAGT,3.15
10,ACAGACAGGTGAGTGAAGGTAACTCCGCTGGACG,0.503
11,TGTCAAAGTTCAACGGTAACGTAAGTATCCACAC,8.27
12,ATCTGTAGGTTAAGGGTCATTCAGGTTGGTTCGC,9.93
13,GGAAGGAGGGCAAAGTTGATAGCATCTGTCGACG,7.61
14,CGTCGAAGTTCAAGGTAACGTAACAGAAAGCAGC,1.18
15,AGTCAAAGTTCATCCAGGTAACGTAAGATATGCT,6.19
16,TAGCCTAGGTCATGGGCGAGTATACCACGCGAAC,3.46
17,CCAGACAGGTGAGAAGGTAACTAAGCCTCGATTA,0.439
18,CATACAGGGTCAGCTACGCCAGAGTAGGGACGGC,3.26
19,CATACAGGGTCAGCGAGGCCAGAGTAGGGACGGC,4.21
20,AATACAGGGTCATCGCAGGCCAGAGTACGCACAG,6.6

row,Sequence,PBM binding z-score
1,TCATATAGGAAATACAGGTGAAAGTCGGCATCTA,1.1
2,TTACCAAGGTGGGCTGAGGTCGTTGATCCAACTC,-0.473
3,CAAACTAGGTCACCGGAAGGTCAAACTCCGCATG,9.8
4,TAGCCTAGGTCAGATCGGACCAGTATACGCTATA,0.959
5,TCATATAGGTAAAAGGTGAAAGTCGGTGTGGTAA,9.43
6,ACTATTCGTTGAGACGAGGGCAACCGATAGGTTG,0.548
7,TCGAGTAGGTTACCAATGGGCCATTCAGCTTTCT,0.383
8,TCGAGTAGGTTAGACGGGGCATTCAGCCAACATA,0.118
9,AGAATGAGGTTACTAAGATCAGGGAATTGCGGTC,2.35
10,CCGACTGAGGCAGAAAGGTTACCATACCATCCGG,1.05
11,GCAGACAGGTGAAACGCACGTAACTCAGGGTGGC,0.771
12,CCGACTGGGGCAGAAAGGTTACCATACCATCCGG,1.69
13,GCTCGGAGGAAAAGGTCAGAGCTTTGTCCGTAGA,2.82
14,AGAATGAGGTAAAGATCAGGGAAACAGAATACAT,2
15,CAGCCCAGGTCAGGGCCAGTATAGGAGGAACGTT,0.962
16,CGAACTAGGTCAGAACAGGACAGTGGAGGATGAT,5.08
17,CCTACTGGGCCATCAGGTCATTGATATCAACGTT,2.68
18,GTTTACGGGTCAAAGGTTATAGCATGAATAGAAT,11.3
19,TCAGACAGGTGAAGGTAACTCCGGTACGCAGTCG,0.509
20,TAGCCTAGGTCATGGGCCAGTATGCCACGCGAAC,4.02

# Test system: PPARg:RXRa 270nM:90nM, anti-RXR (NR concentration 270 nM, RXRa partner concentration 90 nM)
# Assay: as above
# Outline: as §1
row,Sequence,PBM binding z-score
1,CATACAGGGTCAGCAAGGCCAGAGTAGGGACGGC,3.27
2,CCTACTGGGCCAAAAAAGTCATTGATGCCGATAA,0.686
3,CCAGACAGGTGGAAGGTAACTCAGTCTGGTACGC,1.5
4,GCTAGTTGGTCAGTAAAGGGTCACACACCGGTCG,2.79
5,TCTTGTAGCTCAAGCAGGTTAAGAAAGCCTGAGT,0.77
6,ACTAGCAGGCCAAGGGTCACTAAAGATTAGTCCG,7.21
7,CCGACTGGGGCCAGGTTACCATAACGCACAGCCA,0.301
8,ATATGTAGGTTATCGGGTCATTCAATTTGCGCAT,6.31
9,CCTTTCGGGTCACTCCAGGTTATAGCATCGGAGT,3.78
10,ACAGACAGGTGAGTGAAGGTAACTCCGCTGGACG,-0.251
11,TGTCAAAGTTCAACGGTAACGTAAGTATCCACAC,7.38
12,ATCTGTAGGTTAAGGGTCATTCAGGTTGGTTCGC,9.03
13,GGAAGGAGGGCAAAGTTGATAGCATCTGTCGACG,7.29
14,CGTCGAAGTTCAAGGTAACGTAACAGAAAGCAGC,1.48
15,AGTCAAAGTTCATCCAGGTAACGTAAGATATGCT,6.44
16,TAGCCTAGGTCATGGGCGAGTATACCACGCGAAC,3.42
17,CCAGACAGGTGAGAAGGTAACTAAGCCTCGATTA,0.258
18,CATACAGGGTCAGCTACGCCAGAGTAGGGACGGC,3.22
19,CATACAGGGTCAGCGAGGCCAGAGTAGGGACGGC,3.65
20,AATACAGGGTCATCGCAGGCCAGAGTACGCACAG,6.2

row,Sequence,PBM binding z-score
1,TCATATAGGAAATACAGGTGAAAGTCGGCATCTA,2.77
2,TTACCAAGGTGGGCTGAGGTCGTTGATCCAACTC,0.212
3,CAAACTAGGTCACCGGAAGGTCAAACTCCGCATG,7.8
4,TAGCCTAGGTCAGATCGGACCAGTATACGCTATA,0.981
5,TCATATAGGTAAAAGGTGAAAGTCGGTGTGGTAA,8.85
6,ACTATTCGTTGAGACGAGGGCAACCGATAGGTTG,0.366
7,TCGAGTAGGTTACCAATGGGCCATTCAGCTTTCT,1.13
8,TCGAGTAGGTTAGACGGGGCATTCAGCCAACATA,0.993
9,AGAATGAGGTTACTAAGATCAGGGAATTGCGGTC,2.48
10,CCGACTGAGGCAGAAAGGTTACCATACCATCCGG,1.42
11,GCAGACAGGTGAAACGCACGTAACTCAGGGTGGC,0.0365
12,CCGACTGGGGCAGAAAGGTTACCATACCATCCGG,2.6
13,GCTCGGAGGAAAAGGTCAGAGCTTTGTCCGTAGA,4.46
14,AGAATGAGGTAAAGATCAGGGAAACAGAATACAT,2.05
15,CAGCCCAGGTCAGGGCCAGTATAGGAGGAACGTT,0.716
16,CGAACTAGGTCAGAACAGGACAGTGGAGGATGAT,4.33
17,CCTACTGGGCCATCAGGTCATTGATATCAACGTT,3.7
18,GTTTACGGGTCAAAGGTTATAGCATGAATAGAAT,9.13
19,TCAGACAGGTGAAGGTAACTCCGGTACGCAGTCG,2.09
20,TAGCCTAGGTCATGGGCCAGTATGCCACGCGAAC,3.65

# — the supplement of paper PMC6555819
